Where “and” joins values, the source holds several entries; their conditions need not be identical. Identical values can stand only once. The campaign covered roughly 220,000 compounds. About 910 (0.41%) were called active.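 How the source made its calls: active means primary inhibition above the hit cutoff, then over 50% inhibition at one or more dose response concentrations (cut at about 23% in these data, passing the limit was not always enough); inconclusive means conflicting primary data, or primary hits not chosen for dose response; inactive means low primary inhibition, or under 50% at every dose.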 The full list was thinned out, with actives kept by preference. Entries with a potency or affinity are not part of this list. A structure can be active in one record and inactive in another.
target: Aminopeptidase N (Plasmodium falciparum (isolate 3D7)) (UniProt O96935); experiment: P. falciparum M1AAP inhibitors, biochemical, fluorogenic H-Leu-NHMec substrate, 1536-well (AID 1445); conditions: recombinant M1AAP, H-Leu-NHMec fluorogenic kinetic assay; at 30 µM; stronger effect = higher value;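 further: plate controls were DMSO full reaction for no effect and no enzyme background for full effect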
Sequence (O96935 whole entry, looked up): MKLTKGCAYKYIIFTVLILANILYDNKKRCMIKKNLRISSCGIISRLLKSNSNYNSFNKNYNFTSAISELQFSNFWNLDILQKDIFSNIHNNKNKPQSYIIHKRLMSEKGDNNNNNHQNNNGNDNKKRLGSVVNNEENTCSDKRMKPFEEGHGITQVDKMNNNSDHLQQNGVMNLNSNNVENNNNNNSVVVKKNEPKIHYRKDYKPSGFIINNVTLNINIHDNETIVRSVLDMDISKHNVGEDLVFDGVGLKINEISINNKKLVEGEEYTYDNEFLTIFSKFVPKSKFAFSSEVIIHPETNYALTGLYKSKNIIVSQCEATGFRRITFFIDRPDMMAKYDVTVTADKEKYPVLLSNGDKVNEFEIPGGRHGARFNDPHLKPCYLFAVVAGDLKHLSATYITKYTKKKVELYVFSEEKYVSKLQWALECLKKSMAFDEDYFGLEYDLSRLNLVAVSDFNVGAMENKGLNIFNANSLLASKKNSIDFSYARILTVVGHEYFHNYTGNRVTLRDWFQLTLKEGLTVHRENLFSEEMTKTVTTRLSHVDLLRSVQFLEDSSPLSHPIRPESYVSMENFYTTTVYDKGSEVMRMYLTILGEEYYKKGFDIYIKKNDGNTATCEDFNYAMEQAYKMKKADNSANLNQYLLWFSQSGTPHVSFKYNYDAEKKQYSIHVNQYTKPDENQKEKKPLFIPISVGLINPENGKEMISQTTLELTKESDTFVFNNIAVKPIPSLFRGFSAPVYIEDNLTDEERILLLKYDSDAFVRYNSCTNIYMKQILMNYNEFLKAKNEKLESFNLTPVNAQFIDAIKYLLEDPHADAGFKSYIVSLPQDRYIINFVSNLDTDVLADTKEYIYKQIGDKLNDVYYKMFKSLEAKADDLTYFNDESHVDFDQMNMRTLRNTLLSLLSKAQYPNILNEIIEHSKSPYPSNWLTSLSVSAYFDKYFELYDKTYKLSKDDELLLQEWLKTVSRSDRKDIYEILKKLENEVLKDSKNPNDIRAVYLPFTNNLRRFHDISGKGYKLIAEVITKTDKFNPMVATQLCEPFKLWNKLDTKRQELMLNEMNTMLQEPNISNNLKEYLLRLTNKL

Row | SMILES | inhibition
1 | Cc1ccc(-n2c(O)c(C=Nc3ccc(S(=O)(=O)N(C)C)cc3)c(=O)[nH]c2=O)cc1 | 13.7% (inactive)
2 | CC1CN=C(Nc2ccc(F)c(Cl)c2)S1 (stereo not given) | -0.44% (inactive)
3 | CCOC(=O)C(O)(c1cn(C)c2ccccc12)C(F)(F)F (stereo not given) | 25.5% (active)
4 | CCCCn1c(O)c(C(C)=NCc2ccc3c(c2)OCO3)c(=O)[nH]c1=O | -11.8% (inactive)
5 | CCCCn1c(N)c(C(=O)OCCOC)c2nc3ccccc3nc21 | 17.7% (inactive)
6 | COCC(C)OC(=O)c1c(N)n(Cc2ccco2)c2nc3ccccc3nc12 (stereo not given) | 17.3% (inactive)
7 | CCOC(=O)c1nc2ccccc2c(=O)n1-c1cccc(C)c1 | 0.05% (inactive)
8 | COCCOC(=O)c1c(N)n(Cc2ccccc2)c2nc3ccccc3nc12 | 25% (active)
9 | CCCCOCCCn1c(N)c(C(=O)OCCOC)c2nc3ccccc3nc21 | 19.1% (inactive)
10 | CCOC(=O)C(O)(c1ccc(N=c2ccccn2C)cc1)C(F)(F)F (stereo not given) | 6.08% (inactive)
11 | Cc1cccc(-n2c(-c3cccs3)nc3ccccc3c2=O)c1 | 4.14% (inactive)
12 | CCOC(=O)c1c(N)n(Cc2ccc(OC)cc2)c2nc3ccccc3nc12 | 13.6% (inactive)
13 | CCCNC(=O)c1c(N)n(Cc2ccco2)c2nc3ccccc3nc12 | 19.9% (inactive)
14 | CCC(=NCc1ccco1)c1c(O)[nH]c(=O)[nH]c1=O | 14.4% (inactive)
15 | COCCCn1c(N)c(C(=O)OCCOC)c2nc3ccccc3nc21 | 27.6% (active)
16 | O=c1[nH]c(=O)n(Cc2ccco2)c(O)c1C=NC1CC1 | 2.96% (inactive)
17 | CC1CN=C(Nc2ccccc2)S1 (stereo not given) | 4.63% (inactive)
18 | O=C1Nc2ccccc2C1Cc1nc2ccccc2c(=O)n1-c1ccccc1 (stereo not given) | -1.31% (inactive)
19 | O=C(C1CCC(=O)N1Cc1ccccc1Cl)N1CCC2(CC1)OCCO2 (stereo not given) | 4.98% (inactive)
20 | CCC(=O)N1N=C2C3CCN(CC3)C2C1c1ccccc1 (stereo not given) | 0.59% (inactive)

Row | SMILES | inhibition
21 | CC1(C)CN=C(Nc2nc3ccccc3s2)S1 | 26.9% (active)
22 | Cc1sc2nc(COC(=O)Cc3ccccc3)[nH]c(=O)c2c1C | 13.2% (inactive)
23 | CC1(C)CN=C(Nc2ccccc2C(F)(F)F)S1 | 2.41% (inactive)
24 | CC(=NCCN1CCOCC1)c1c(O)n(C2CCCCC2)c(=O)[nH]c1=O | -4.11% (inactive)
25 | CC(C)(C)OC(=O)c1c(N)n(Cc2ccco2)c2nc3ccccc3nc12 | 8.25% (inactive)
26 | CC(C)OC(=O)c1c(N)n(Cc2ccco2)c2nc3ccccc3nc12 | 26.7% (active)
27 | Cc1cccc(N2CCc3c2nc2ccccc2c3N)c1 | 25.6% (active) and 6.14% (inactive)
28 | c1ccc2sc(NC3=NCCN3)nc2c1 | 6.67% (inactive)
29 | CC(=NCCN1CCCCC1)c1c(O)n(Cc2ccccc2)c(=O)[nH]c1=O | 11.5% (inactive)
30 | CCC(=NCC1CCCO1)c1c(O)n(-c2ccccc2C)c(=O)[nH]c1=O (stereo not given) | 6.89% (inactive)
31 | CC(C)CNC(=O)c1c(N)n(Cc2ccco2)c2nc3ccccc3nc12 | 13% (inactive)
32 | COC(=O)C(O)(c1cn(C)c2ccccc12)C(F)(F)F (stereo not given) | -1.11% (inactive)
33 | C=CCNC(=O)c1c(N)n(Cc2ccco2)c2nc3ccccc3nc12 | 24.2% (active)
34 | COc1cc2c(C(=O)N3CCN(C)CC3)c(C)n(C)c2cc1Br | 0.34% (inactive)
35 | CCC(=NCCc1c[nH]c2ccccc12)c1c(O)n(-c2ccc(C)cc2)c(=O)[nH]c1=O | 1.85% (inactive)
36 | c1ccc(C2=NP(N3CCOCC3)(N3CCOCC3)=NC(N3CCOCC3)=N2)cc1 | -3.04% (inactive)
37 | CC(=O)c1cccc(NC2=NCC(C)S2)c1 (stereo not given) | 24.8% (active)
38 | COC(=O)c1c(N)n(Cc2ccc(OC)cc2)c2nc3ccccc3nc12 | 13.7% (inactive)
39 | COc1ccc2c(c1)c(C(=O)O)c(C)n2C(C)C | 1.69% (inactive)
40 | Cc1ccc(S(=O)(=O)N2CCCCC2)cc1NC(=O)CN1CC=C(c2ccccc2)CC1 | 5.04% (inactive)

Reference: PubChem BioAssay AID1445 (SRMLSC, 2008)
